# Source: PubChem BioAssay AID449743 (Southern Research Specialized Biocontainment Screening …, 2010)
# Measured potencies and affinities stand elsewhere. Calls of active or inactive are those of the source. The rule behind the calls is not given here.
# Experiment: PhoP-promoter GFP reporter inhibition, GFP fluorescence, round 4, purified and synthesized compounds, late-stage follow-up (AID 449743)
# Conditions: Salmonella Typhi PhoP-promoter GFP reporter, 4 h; series mostly up to 150 µM; inhibition: at the top concentration
row,Compound,inhibition
1,S=C(NCc1ccc(Cl)cc1)Nc1ccc(I)cc1,13.2% (inactive)
2,O=C(NC1CCCCC1)N1CCCN(Cc2ccccc2F)C1,-9.24% (inactive)
3,S=C(NCc1ccc(Cl)cc1)NN1CCOCC1,13.6% (inactive)
4,S=C(NCc1ccccc1)NCc1ccc(Cl)cc1,-12.6% (inactive)
5,O=C(Nc1ccc(Cl)cc1)N1CCN(Cc2ccccc2F)C1,14.8% (inactive)
6,S=C(NCc1ccc(Cl)cc1)NC1CCCCC1,21.1% (inactive)
7,S=C(NCc1ccc(Cl)cc1)Nc1cccc(Br)c1,-18.7% (inactive)
8,S=C(NCc1ccc(Cl)cc1)Nc1ccccc1I,13.1% (inactive)
9,FC(F)(F)c1ccc(NC(=S)NCc2ccc(Cl)cc2)cc1,-0.02% (inactive)
10,Cc1ccccc1NC(=O)N1CCCN(Cc2ccccc2F)C1,-17.2% (inactive)
11,S=C(NCc1ccc(Cl)cc1)Nc1ccccn1,18.8% (inactive)
12,S=C(NCc1ccc(Cl)cc1)Nc1ccncn1,14.1% (inactive)
13,S=C(NCc1ccc(Cl)cc1)NC1CCOCC1,-4.47% (inactive)
14,O=C(Nc1ccc(Cl)cc1)N1CCCN(Cc2cccc(Br)c2)C1,-6.15% (inactive)
15,O=C(Nc1ccc(Cl)cc1)N1CCCN(Cc2cccc(F)c2)C1,36.1% (inactive)
16,FC(F)(F)c1ccccc1NC(=S)NCc1ccc(Cl)cc1,-17.6% (inactive)
17,S=C(NCc1ccc(Cl)cc1)Nc1ccccc1Br,15.5% (inactive)
18,CN1CCN(C(=S)NCc2ccc(Cl)cc2)CC1,18.2% (inactive)
19,N#Cc1ccc(CN2CCCN(C(=O)Nc3ccc(Cl)cc3)C2)cc1,-9.53% (inactive)
